A selection: hits, their analogues and other compounds. The true share with any hit is near 1.4%.
12-LOX inh = inhibitors of human 12S-lipoxygenase ALOX12; P18054; purified 12hLO, xylenol orange hydroperoxide absorbance; Potency, µM (doses to about 108 µM), inactives show at the highest dose activity change, negative = inhibition, most hits filed as inhibitors; actives 1.1% (n = 580,000); AID 1671190; also: potency is read from the fitted curve at half-maximal effect; % is scaled to controls: 0 for no effect and ±100 for the full control effect
Target sequence (P18054 whole entry, looked up): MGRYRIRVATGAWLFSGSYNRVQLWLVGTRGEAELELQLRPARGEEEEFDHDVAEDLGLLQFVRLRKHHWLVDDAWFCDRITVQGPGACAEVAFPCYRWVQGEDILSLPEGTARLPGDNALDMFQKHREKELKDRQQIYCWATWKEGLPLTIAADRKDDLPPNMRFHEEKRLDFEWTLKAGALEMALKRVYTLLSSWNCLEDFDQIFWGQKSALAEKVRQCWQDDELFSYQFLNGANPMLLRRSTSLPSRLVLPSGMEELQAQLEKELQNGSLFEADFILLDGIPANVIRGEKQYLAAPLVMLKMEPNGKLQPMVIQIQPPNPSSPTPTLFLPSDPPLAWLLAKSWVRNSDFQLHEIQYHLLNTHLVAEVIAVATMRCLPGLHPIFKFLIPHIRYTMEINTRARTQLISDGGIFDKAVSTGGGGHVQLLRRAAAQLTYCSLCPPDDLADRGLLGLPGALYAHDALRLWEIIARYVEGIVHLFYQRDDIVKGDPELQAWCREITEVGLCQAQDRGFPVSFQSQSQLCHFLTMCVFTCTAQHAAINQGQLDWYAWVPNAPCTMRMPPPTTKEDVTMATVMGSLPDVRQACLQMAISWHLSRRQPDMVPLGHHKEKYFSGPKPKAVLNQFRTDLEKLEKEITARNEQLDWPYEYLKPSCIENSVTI
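Hydroperoxide product was detected by ferrous iron/xylenol orange as the 573 to 405 nm absorbance ratio. Arachidonic acid at 40 uM (final) was turned over for 30 min at room temperature by 150 nM human 12hLO, pH 7.0 Hepes buffer, after 15 min compound preincubation.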
p53 reactivation = restores transcriptional activity of mutant p53; AID 504706; actives 0.063% (n = 320,000); Potency, µM (series often up to 92.2 µM), without a hit: top-dose activity change, positive = activation, usual class: activators; H1299 p53-A138V BP100-luciferase reporter, luminescence, 24 h; also: potency is read from the fitted curve at half-maximal effect; % of control where 0% means no effect; nearly all actives have a fitted effect of over 45% in size
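H1299 (p53-null), stable ts p53-A138V + BP100-Luc; 1000 cells/well, Opti-MEM/10% FBS; cpd 4 pt, 1:5; 24 h, 37 deg C, 5% CO2; detection reagent 10 min RT; luminescence.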
CCT chaperon mod = changes cytosolic chaperonin activity; purified chaperonin ATPase assay, HTRF ADP detection, 30 min; actives 0.3% (n = 360,000); activity change, % (no concentration beside the values), hits read low; in the data active = activity change below about -30%; also: % is scaled to controls: 0 for no effect and ±100 for the full control effect
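We incubate TRiC, 40 or 20 nM final, with library compounds at 76 uM and 10 uM ATP for 30 min at 37 °C. ADP formed is detected with Transcreener HTRF reagents after 30 min at room temperature.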
MmCpn inh = blocks the Methanococcus maripaludis chaperonin Mm-Cpn | purified Mm-Cpn ATPase, ADP Transcreener TR-FRET | AID 504842 | actives 0.031% (n = 330,000) | Potency, µM (series often up to 76.9 µM), for the others: at the top dose activity, negative = inhibition, hits mostly inhibitors; also: potency is read from the fitted curve at half-maximal effect; % is scaled to controls: 0 for no effect and ±100 for the full control effect; nearly all actives have a fitted effect of over 80% in size
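25 nM Mm-CPN + cpd, 10 min 37°C; + 10 uM ATP, 30 min 37°C; buffer 30 mM Tris pH 7.4, 100 mM KCl, 5 mM MgCl2, 1 mM DTT; Transcreener ADP HTRF detection 30 min RT.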
PINK1 modulator = changes PINK1 expression; PINK1 immunofluorescence, high-content cytometry, 24 h; Potency, µM (series often up to 76.6 µM), without a hit: at the top dose activation (PINK1 increase), usual class: activators; actives 0.2% (n = 410,000); active = well fitted activation curve with a large enough effect; inconclusive = small, poorly fitted or top-dose-only effect; cell line not stated here; also: potency is read from the fitted curve at half-maximal effect; % of control where 0% means no effect; nearly all actives have a fitted effect of over 65% in size
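Stable cell line, 250 cells/well, 12 h attachment; compounds pinned at 5 concentrations, 24 h; CCCP control. Fixed with nuclear dye, primary antibodies 12 h at 10 degrees C, secondary plus cell stain; laser-scanning cytometer read.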
ASM inhibitor = blocks human secretory acid sphingomyelinase. P17405. actives 0.006% (n = 340,000). AID 504937. Potency, µM (top dose mostly 57.5 µM), for inactives: at the top dose activity change, negative = inhibition, usual class: inhibitors. placental ASM, HMU-PC fluorogenic substrate, 60 min; also: potency is read from the fitted curve at half-maximal effect
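HMU-PC0 cleavage (9 uM final) by human placental ASM, 60 min at 37 °C following 10 min compound exposure at RT; stopped at pH 10, fluorescence Ex 386/Em 447 nm.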
* marks the source's active call; other numbers are inactive results; i = inactive; ? = inconclusive; . = not tested or not shown; ! = not active in a repeat; [ ] = another dose, or the depositor's remark. Unless noted, calls follow the shape of the dose curve; as a rule, active = well fitted curve in the direction sought with a large enough effect; inconclusive = small, poorly fitted or top-dose-only effect, or another doubt; inactive = no such curve, though single readings can be large; an effect the other way counts as inactive or inconclusive.

SMILES	12-LOX inh	p53 reactivation	CCT chaperon mod	MmCpn inh	PINK1 modulator	ASM inhibitor
Cc1ccc(-c2cc(=O)c3cc(C)ccc3[nH]2)cc1	-15%	22µM*	0	-1%	12%	-1%
COc1ccc(-c2noc3c2-c2nc(-c4ccccc4F)sc2CC3)cc1	40µM*	15%	1	-9%	0%	?
O=C(Nc1ccc(Cl)cc1)C1CCCN(S(=O)(=O)c2ccc3[nH]c(=O)ccc3c2)C1 (centres undefined)	-10%	.	.	.	10%	.
OC1(CN2CCN(c3cnccn3)CC2)CNCCOC1 (centres undefined)	10µM*	.	.	.	.	.
COc1ccc(OCC(=O)N/N=C2\CCCc3ccccc32)cc1	-7%	15%	1	-2%	1%	.
Cc1ccc(C(=O)NC(=S)Nc2ccc3c(c2)OCCO3)c(C)c1	13µM*	19%	-11	1%	-3%	15%
CCN1CCC(O)(/C=C/c2ccc(C(C)C)cc2)C(C(=O)/C=C/c2ccc(C(C)C)cc2)C1 (centres undefined)	1.8µM*	.	-3	.	-2%	?
CC(C)(c1ccccc1)c1ccc(OCC2CO2)cc1 (centres undefined)	5%	-2%	-30*	-2%	3%	-2%
CN1CCN(C(c2ccc(C(F)(F)F)cc2)c2cc(Cl)c3cccnc3c2O)CC1 (centres undefined)	?	?	.	3%	.	.
S=C(NCCCc1ccccc1)Nc1ccccc1Cl	?	0%	-2	-24%	?	-2%
CCc1nc2ccccc2n1CCCCOc1ccccc1C	40µM*	.	.	.	27%	.
COc1ccc(C(=O)NC(=S)Nc2ccc(Cl)c(C(=O)O)c2)cc1	7.1µM*	?	0	0%	1%	-2%
Cc1ccc(NC(=O)CN2C(=O)NC(C)(c3ccccc3)C2=O)c(C)c1 (centres undefined)	-12%	-4%	-60*	0%	8%	3%
CCCNC(=O)NS(=O)(=O)c1ccc(Cl)cc1	6%	0%	1	2%	3%	1%
CC(=O)n1cc(C2C(=O)CCCC2=O)c2ccccc21	78%	4%	2	-2%	1%	1%
CCOC(=O)C1CCN(C2=NC(=O)/C(=C/c3ccc(Cl)cc3)S2)CC1	?	-4%	-2	0%	1%	-5%
CC(C)n1cc(/C=C/c2cc[n+](C)cc2)c2ccccc21	?	-1%	2	-3%	40µM*	-20%
CN(Cc1cccc(C#N)c1)C(=O)c1cnc2ccccc2n1	12%	.	.	.	.	.
Cc1ccc2nc(-c3ccccc3)c(C)c(C(=O)O)c2c1	0%	.	.	.	.	.
CCOc1ccccc1NC(=O)c1nnn(-c2cccc(C(F)(F)F)c2)c1N	16%	.	.	.	.	.
CCn1c(COc2cccc3cccnc23)nnc1SCC(=O)O	?	-3%	-1	0%	-1%	0%
O=C(O)CCOc1ccc(Br)cc1	13%	.	.	.	.	.
CC1(C)CC(=O)C(C=NCCCN2CCOCC2)=C(O)C1	?	-19%	-1	-1%	-2%	5%
COCc1ccccc1CNC(=O)c1cccs1	-61%	.	.	.	.	.
O=C(Nc1cccc([N+](=O)[O-])c1)Nc1cccc([N+](=O)[O-])c1	-4%	4%	0	?	21%	-2%
SMILES	12-LOX inh	p53 reactivation	CCT chaperon mod	MmCpn inh	PINK1 modulator	ASM inhibitor
O=C(Nc1nc(-c2ccccn2)cs1)c1cc(Cl)ccc1[N+](=O)[O-]	?	35µM*	-1	0%	2%	-3%
C=C(C)CNC(=S)N/N=C1\CCCCc2ccccc21	35µM*	7%	1	0%	0%	0%
CCOc1ccc2nc(N/C(N)=N/C(=S)Nc3ccc(OC)cc3)nc(C)c2c1	?	-4%	-1	-10%	11%	46%
CN(C)C(=O)c1ccc(-c2cc(-n3ccnc3)ncn2)cc1	25µM*	.	.	.	-1%	.
Cc1ccc(S(=O)(=O)n2cccc2/C=C/[N+](=O)[O-])cc1	35µM*	.	-2	.	-2%	.
CCc1ccc(Nc2n[n+](-c3ccccc3)c(-c3ccc(SC)cc3)s2)cc1	?	8%	0	?	35µM*	0%
C/C(=N\NC(=O)c1cccc(Cl)c1)C1C(=O)c2ccccc2C1=O	-1%	15%	-2	-4%	40µM*	-14%
Cc1cccc(OCC(=O)NCCCNC(=O)c2cccnc2)c1	-8%	8%	-3	-2%	0%	3%
COC(=O)[C@@H]1Cc2ncn(Cc3ccc(Cl)cc3)c2CN1S(=O)(=O)c1cccc2c(N(C)C)cccc12	56%	.	.	.	.	.
CCC1CCCCN1C(=O)CSc1nnc2nc(C)cc(C)n12 (centres undefined)	-22%	9%	-40*	-1%	-1%	-2%
CC(=O)c1ccc(OCc2coc(-c3cccc(F)c3)n2)cc1	45µM*	.	.	.	.	.
CCN1CCN(CCNC(=O)c2cc(-c3ccc(NC(C)=O)cc3)nc3ccccc23)CC1	-5%	.	.	.	.	.
CC(=O)c1c(O)c(C)c(O)c2c1OC1=CC(=O)/C(=C(/C)N)C(=O)C12C (centres undefined)	?	.	0	.	3%	.
CCN1CCN(c2nc3ccccc3nc2C(C#N)S(=O)(=O)c2cccc(C)c2)CC1 (centres undefined)	14µM*	.	.	.	.	.
COc1cccc(/C=N/NC(N)=S)c1OCc1ccccc1Cl	28µM*	-8%	0	3%	3%	0%
CCOC(=O)c1cc(-c2ccco2)nc2c1c(C)nn2-c1ccccc1	35µM*!	7%	1	-5%	6%	30%
Cc1ccc(C(C)C)c(OCC(=O)NCc2ccc(Cn3cccn3)cc2)c1	21%	.	.	.	.	.
CCOC(=O)c1c(/N=C/c2cc([N+](=O)[O-])ccc2O)sc(C)c1C	35µM*	3%	0	-2%	3%	6%
CCS(=O)(=O)c1ccc2oc([C@H]3CCN(C(C)C)C3)nc2c1	77%[176 µM]	.	.	.	.	.
Cc1cc(NC(=O)CSc2nc3ccccc3cc2C#N)no1	-5%	19%	-94*	-6%	10%	-1%
O=C(c1cccc2ccccc12)N1CCN(Cc2c[nH]c3ccccc23)CC1	1µM*	.	.	.	.	.
O=C(O)CCC(=O)N1N=C(c2ccc(Cl)cc2)CC1c1ccc2nccnc2c1 (centres undefined)	7%	.	.	.	.	.
Cc1ccc(Cc2nc3ccccc3nc2SCC(=O)N2CCNC2=O)cc1	-11%	.	.	.	.	.
Cc1cccc(NC(=O)CNC(=O)CCc2nc3sc4c(c3c(=O)[nH]2)CCCC4)c1C	10µM*	19%	-1	-2%	25%	.
O=C1NN(c2cccc(Br)c2)C(=O)/C1=C\c1ccccc1	5.6µM*	1%	-1	3%	3%	-2%

Bioassay records deposited in PubChem by National Center for Advancing Translational Sciences (NCATS).
